In PubChem BioAssay (NCATS):
Unmarked numbers belong to inactive results. Results filed as inconclusive are left out. Entries that show only a call come without a potency. Where a structure was tested more than once in an assay, its records may differ in their call. Active and inactive are the calls of the source. Calls follow the shape of the dose curve; as a rule, active = well fitted curve in the direction sought with a large enough effect; inconclusive = small, poorly fitted or top-dose-only effect, or another doubt; inactive = no such curve, though single readings can be large; an effect the other way counts as inactive or inconclusive.

Tests used:
[1] = qHTS assay for measurement of the activity of small molecule inhibitors on Zika virus induced Caspase-3 activity in human astrocytoma cells (AID 1224859); conditions: SNB-19 ZIKV-induced caspase-3/7, luminescence, 6 h; series mostly up to 45.7 µM
How it was run: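 Human SNB-19 astrocytoma cells in RPMI 1640 with 10% FBS receive compound one hour ahead of Zika virus at 2 FFU/cell. After 6 h infection, caspase-3/7 activity is detected by Caspase-Glo luminescence.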

[2] = qHTS Assay for Identifying Gametocytocidal Compounds (AID 743244); also: potency is read from the fitted curve at half-maximal effect;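 as to max response: actives lower the fluorescent signal which means gametocytes are killed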; conditions: P. falciparum 3D7 stage III-V gametocytes, alamarBlue, 72 h; max response: hits give low values
How it was run: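 Compounds are pinned into medium, gametocytes (stage III–V, 3D7, 20,000 cells/well) added, and plates held 72 h at 37 °C in 5% CO2. AlamarBlue follows for 24 h before fluorescence reading.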

[3] = qHTS assay for measurement of the activity of small molecule inhibitors on Zika virus induced Caspase-3 activity in human iPSC derived neural progenitor cells (hNPCs) (AID 1224857); conditions: hNPCs ZIKV-induced caspase-3/7, Caspase-Glo luminescence, 6 h; series mostly up to 45.7 µM; also: nearly all actives have a fitted effect of over 65% in size
How it was run: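 Pretreat hNPCs with compound 1 h; infect ZIKV 2 FFU/cell; 6 h 37 C, 5% CO2; Caspase-Glo 3/7, 30 min RT; luminescence; normalize to no-virus and virus-only wells.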

[4] = qHTS for compounds that reverse cellular toxicity of Amyloid beta (A-beta) peptide in yeast: LOPAC Validation Assay (AID 720559); conditions: yeast expressing A-beta; series mostly up to 46.1 µM
How it was run: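 Medium dispensed, compounds pinned, A-beta yeast suspension added; plates held at 30 C for 48 hr; absorbance measured at 600 nm to gauge growth; values scaled between DMSO and FeCl3/clioquinol (equimolar) controls.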

[5] = qHTS for Activators of Parkin Expression: LOPAC Validation Assay (NLuc Reporter) (AID 720572); conditions: Parkin promoter NanoLuc reporter cells, luminescence, percent of positive control, DMSO as zero; series mostly up to 46.1 µM
How it was run: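 Parkin promoter-driven FLuc/NLuc neuronal reporter cells; 24 h plating, 7-pt dose response, 24 h at 37 C/5% CO2; FLuc then NanoLuc reagent, 10 min each, luminescence; DMSO/positive control normalized.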

[6] = target: T1, Hexokinase-4 (Homo sapiens) + Glucokinase regulatory protein (Homo sapiens) (UniProt P35557+Q14397); assay: qHTS assay for inhibitors of recombinant human GCK-GKRP interaction: Diaphorase-coupled assay (AID 743205); conditions: G6PDH/diaphorase resorufin fluorescence; series mostly up to 57.5 µM
T1 sequence (P35557 whole entry, looked up): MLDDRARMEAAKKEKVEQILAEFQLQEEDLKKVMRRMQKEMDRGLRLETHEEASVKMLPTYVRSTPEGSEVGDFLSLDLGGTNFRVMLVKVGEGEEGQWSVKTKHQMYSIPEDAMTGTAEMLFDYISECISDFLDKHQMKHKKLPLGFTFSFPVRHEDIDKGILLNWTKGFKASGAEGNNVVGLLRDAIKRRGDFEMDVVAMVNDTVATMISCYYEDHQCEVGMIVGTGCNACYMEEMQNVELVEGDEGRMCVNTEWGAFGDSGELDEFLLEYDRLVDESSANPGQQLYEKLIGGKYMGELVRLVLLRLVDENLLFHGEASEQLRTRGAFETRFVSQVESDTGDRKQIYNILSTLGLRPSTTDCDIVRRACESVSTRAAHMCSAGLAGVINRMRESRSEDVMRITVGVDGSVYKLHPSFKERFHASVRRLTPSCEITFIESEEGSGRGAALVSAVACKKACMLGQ
T1 sequence (Q14397 whole entry, looked up): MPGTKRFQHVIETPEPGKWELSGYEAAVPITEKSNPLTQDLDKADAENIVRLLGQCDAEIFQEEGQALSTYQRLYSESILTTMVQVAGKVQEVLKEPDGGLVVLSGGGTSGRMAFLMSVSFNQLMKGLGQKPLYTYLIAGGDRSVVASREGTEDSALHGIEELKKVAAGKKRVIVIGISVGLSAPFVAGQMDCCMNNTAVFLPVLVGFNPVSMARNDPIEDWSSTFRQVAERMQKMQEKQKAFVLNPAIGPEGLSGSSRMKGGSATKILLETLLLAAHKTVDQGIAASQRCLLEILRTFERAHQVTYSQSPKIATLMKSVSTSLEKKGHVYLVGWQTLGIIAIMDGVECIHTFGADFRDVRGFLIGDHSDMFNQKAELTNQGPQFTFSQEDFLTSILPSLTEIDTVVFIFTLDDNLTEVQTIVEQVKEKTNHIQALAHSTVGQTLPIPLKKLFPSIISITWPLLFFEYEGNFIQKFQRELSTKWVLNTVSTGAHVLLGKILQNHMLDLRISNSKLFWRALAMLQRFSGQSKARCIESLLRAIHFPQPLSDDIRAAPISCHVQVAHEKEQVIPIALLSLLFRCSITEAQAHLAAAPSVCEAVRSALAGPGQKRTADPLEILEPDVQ
How it was run: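 25 mM Hepes pH 7.6, 5 mM glucose, 0.4 mM ATP, 4 U/ml G6PDH; 10 nM each GST-GCK/FLAG-GKRP. Kinetic fluorescence read, 1/min × 30 min. Normalized: DMSO ± enzyme = max/min.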

[7] = target: T1, Hexokinase-4 (Homo sapiens) + Glucokinase regulatory protein (Homo sapiens); assay: qHTS assay for inhibitors of recombinant human GCK-GKRP interaction: HTRF assay (AID 743207); conditions: recombinant GCK-GKRP HTRF binding, 60 min, with sorbitol-6-phosphate; series mostly up to 57.5 µM
How it was run: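 5 nM GST-GCK + 5 nM FLAG-GKRP + 2 uM S6P, pH 7.1 buffer (25 mM Hepes, 2 mM MgCl2, 25 mM KCl, 1 mM DTT, Tween/BSA); pin-transferred cpd; anti-FLAG XL665/anti-GST K; 60 min RT; HTRF.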

Which outcome [1] does the source give for `COC(=O)C1=C(C)NC(C)=C(C(=O)O[C@@H]2CCCN(Cc3ccccc3)C2)[C@@H]1c1cccc([N+](=O)[O-])c1` here?
Its outcome is “inactive”.

For `CC1(C)O[C@@H]2C[C@H]3[C@@H]4C[C@H](F)C5=CC(=O)CC[C@]5(C)[C@H]4[C@@H](O)C[C@]3(C)[C@]2(C(=O)CO)O1`, which max response [2] is on record?
Its max response is 1.24%.

And the outcome [3]?
Its outcome is “inactive”.

For `CN1[C@@H]2CC[C@H]1CC(OC(=O)c1c[nH]c3ccccc13)C2` (some centres not stated), which max response [2] is on record?
Its max response is 7.82%.

What about the outcome [3] of the same compound?
Its outcome is “inactive”.

Which outcome [4] does the source give for `N[C@H](CO)C(=O)O` here?
Its outcome is “inactive”.

And the outcome [5]?
The outcome was “inactive”.

And the outcome [6]?
The outcome was “inactive”.

What about the outcome [7] of the same compound?
Its outcome is “inactive”.

What about the outcome [3] of the same compound?
The outcome was “inactive”.

Which Potency [2] does the source give for `Cc1ccc(C(=O)C(C)CN2CCCCC2)cc1` (configuration not stated) here?
The Potency was 22.4 µM (active).

And the max response [2]?
The max response was -1.77%.

And the outcome [3]?
The outcome was “inactive”.

And the outcome [1]?
The outcome was “inactive”.

With `CN1C2CCC1CC(OC(=O)c1c[nH]c3ccccc13)C2` (configuration not stated) as the compound, how does the outcome [4] read?
The outcome was “inactive”.

And the outcome [5]?
The outcome was “inactive”.

And the outcome [6]?
Its outcome is “inactive”.

What about the outcome [7] of the same compound?
The outcome was “inactive”.

With `O=C(O)c1cc2cc(Cc3cccnc3)ccc2o1` as the compound, how does the outcome [4] read?
Its outcome is “inactive”.

And the outcome [5]?
Its outcome is “inactive”.

What about the outcome [6] of the same compound?
Its outcome is “inactive”.

And the outcome [7]?
The outcome was “inactive”.
